Reference: publication PMC4336329 (PLoS ONE, 2015)
Out of some 310,000 compounds screened, about 14,000 (4.5%) showed an effect of 50% or more. Effects have a minus sign here. Many of the other results were omitted from the sample, so strong results are more common in it than they were.

Target: human ether-à-go-go-related gene (hERG) potassium channel (human, UniProt Q12809)
Experiment: primary screen, population patch clamp on CHO cells stably expressing hERG; higher = less effect of the substance
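Note: peak tail current of the secondary pulse compared with the same well before compound.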

Sequence of human ether-à-go-go-related gene (hERG) potassium channel (Q12809 whole entry, looked up): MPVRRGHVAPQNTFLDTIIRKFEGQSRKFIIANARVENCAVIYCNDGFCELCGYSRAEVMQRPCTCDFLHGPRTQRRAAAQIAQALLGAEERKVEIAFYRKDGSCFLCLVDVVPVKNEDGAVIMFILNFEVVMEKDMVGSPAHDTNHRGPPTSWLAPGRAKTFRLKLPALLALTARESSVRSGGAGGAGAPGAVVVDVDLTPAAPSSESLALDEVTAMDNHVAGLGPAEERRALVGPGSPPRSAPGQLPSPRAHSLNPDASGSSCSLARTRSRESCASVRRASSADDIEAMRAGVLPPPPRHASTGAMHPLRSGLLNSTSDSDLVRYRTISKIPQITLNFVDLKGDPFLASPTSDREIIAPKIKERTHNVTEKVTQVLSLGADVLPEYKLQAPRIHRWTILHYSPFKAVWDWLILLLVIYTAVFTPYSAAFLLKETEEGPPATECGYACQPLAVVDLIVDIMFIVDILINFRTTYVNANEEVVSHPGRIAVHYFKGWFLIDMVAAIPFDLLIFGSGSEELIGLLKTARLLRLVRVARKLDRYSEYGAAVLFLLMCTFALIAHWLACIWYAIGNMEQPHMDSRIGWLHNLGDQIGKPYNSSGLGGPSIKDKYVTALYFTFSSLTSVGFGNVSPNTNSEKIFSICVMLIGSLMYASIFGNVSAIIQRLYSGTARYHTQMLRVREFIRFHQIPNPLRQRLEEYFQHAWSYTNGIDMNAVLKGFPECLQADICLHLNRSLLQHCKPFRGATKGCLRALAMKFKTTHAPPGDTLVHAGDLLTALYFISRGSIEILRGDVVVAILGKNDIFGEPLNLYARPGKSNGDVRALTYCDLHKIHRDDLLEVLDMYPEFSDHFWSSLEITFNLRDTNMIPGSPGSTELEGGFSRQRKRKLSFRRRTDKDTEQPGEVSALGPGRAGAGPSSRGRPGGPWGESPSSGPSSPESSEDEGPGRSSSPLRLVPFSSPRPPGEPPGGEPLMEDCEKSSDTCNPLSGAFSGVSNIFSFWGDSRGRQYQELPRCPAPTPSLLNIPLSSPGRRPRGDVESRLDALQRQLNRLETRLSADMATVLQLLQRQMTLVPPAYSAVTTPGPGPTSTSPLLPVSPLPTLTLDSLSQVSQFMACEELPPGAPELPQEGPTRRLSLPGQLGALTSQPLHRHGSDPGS

Structure (SMILES) | hERG current change (%, negative = inhibition) at 10uM [%]
CCn1cc(C(=O)N(C)c2ccc(OC)cc2OC)c2cc(OC)c(OC)cc2c1=O | 12.4
CCOC(=O)C1CCCN(C(=O)c2cc3c(-c4cccc(OC)c4)nn(C)c3s2)C1 (stereo not drawn) | -60.7
O=C(CN1CCN(C(=O)c2ccco2)CC1)Nc1cccc(S(=O)(=O)N2CCCC2)c1 | -16.2
CC1(c2ccccc2Cl)NC(=O)N(CC(=O)Nc2ccc(N3CCCCC3)cc2)C1=O (stereo not drawn) | -21.9
Nc1nc(NC(=O)/C=C\C(=O)O)nn1-c1ccccc1 | 27.8
O=C(NCc1ccc(F)cc1)C1CCCN(C(=O)Nc2ccccc2)C1 (stereo not drawn) | -38.5
Cc1nc(SCC(=O)O)c(C#N)c2c1CCCC2 | -10.9
O=C(c1ccccn1)N(Cc1ccco1)C1(C(=O)NC2CCCCC2)CCCCC1 | 10.9
CC(=O)N1CCN(C(=O)COc2ccc(N(C)S(=O)(=O)c3cccs3)cc2)CC1 | -14.7
COc1ccc(/C=C/C(=O)N2CC(C)OC(C)C2)cc1OC (stereo not drawn) | -11
COc1ccc(S(=O)(=O)N2CCCN(CCC(=O)Nc3cccc(C(F)(F)F)c3)CC2)cc1 | -69.6
Cc1cc(C)c(C(=O)COC(=O)c2cc([N+](=O)[O-])ccc2N2CCOCC2)cc1C | -4.07
CC(C)c1c(C(=O)N/N=C/c2ccsc2)nnn1-c1nonc1N | 23.8
O=C1c2ccccc2C(=O)N1CCCn1c(=O)oc2ccccc21 | 11.4
CC(C)C(=O)Nc1ccc(NC(=O)c2ccc3c(c2)OCO3)cc1 | 10.2
O=C(c1ccc2c(c1)OCCCO2)N1CCCCC1 | 11.7
S=C(Nc1ccc(Cl)cc1)NC1CC2CCCC(C1)N2C1CCCC1 (stereo not drawn) | -55.5
Cl.O=C1c2cccc3cccc(c23)C(=O)N1CC1CCN(CC(O)COc2ccc3ccccc3c2)CC1 (stereo not drawn) | -46.1
CCCCn1c(N)c(N(CCOC)C(=O)C2CCN(S(=O)(=O)c3ccc(F)cc3)CC2)c(=O)[nH]c1=O | -1.06
O=C(Nc1ccc2c(c1)C(=O)OC2)c1ccc(C(F)(F)F)cc1 | 17.3
CS(=O)(=O)c1ccc(Cl)c(NC(=O)COC(=O)c2cccc(S(=O)(=O)N3CCCCC3)c2)c1 | -30.9

Structure (SMILES) | hERG current change (%, negative = inhibition) at 10uM [%]
O=C(NCc1ccc(F)cc1)C1CCCN1S(=O)(=O)c1ccccc1C(F)(F)F (stereo not drawn) | -13.4
O=C(COc1ccccc1)Nc1nnc(COc2ccccc2)s1 | 4.24
CC1(C)Cc2nc3oc4c(SCC(N)=O)ncnc4c3cc2CO1 | 4.95
O=C(Cn1nc(-c2ccccc2)ccc1=O)NCCN1CCN(Cc2ccccc2)CC1 | -19.1
CC(C)c1ccc(C(=O)N2CCCN(C(=O)c3ccc(C(C)C)cc3)CC2)cc1 | -32.9
CCn1c(=O)c(C(=O)CN(C)Cc2ccc(F)cc2)c(N)n(Cc2ccccc2)c1=O | -71
Cc1cc(NC(=O)CSc2ccc3nnc(-c4cccc(F)c4)n3n2)no1 | -14.3
COc1ccccc1C(=O)NCC(=O)NNC(=O)C1COc2ccccc2O1 (stereo not drawn) | 2.49
CCN(C(=O)c1ccnn1C)c1ccccc1 | 4.75
Cc1ccc(S(=O)(=O)NCc2ccc(C(=O)N3CCN(c4ccc([N+](=O)[O-])cc4)CC3)cc2)cc1 | -70.7
COc1ccc(N(CC(=O)Nc2ccc(C(N)=O)cc2)S(=O)(=O)c2ccc(C)c([N+](=O)[O-])c2)cc1 | 24
COc1cc(C(=O)N/N=C/c2sc(N3CCOCC3)nc2-c2ccccc2)cc(OC)c1OC | 3.33
Fc1cc(F)c2nc(Nc3nc4cc5c(cc4s3)OCO5)sc2c1 | 15.2
O=C(COc1ccccc1)N1CCN(C(=O)COc2ccccc2)CC1 | -32.2
COc1ccc(CCNC(=O)C(C)n2nc(C)c3c(C)n(-c4ccc(C)cc4)nc3c2=O)c(OC)c1 (stereo not drawn) | -58.6
Cc1cc(C)cc(NC(=S)NC2CC3CCCC(C2)N3C2CCCC2)c1 (stereo not drawn) | -77.5
O=C(CCC(=O)OCC(=O)c1ccc(-c2ccccc2)cc1)Nc1cccc(Cl)c1 | 1.65
Cc1sc2ncnc(N[C@@H](Cc3ccccc3)C(=O)O)c2c1C | 14
O=C(Nc1nc2ccccc2s1)c1ccc(N2CCCCC2)c([N+](=O)[O-])c1 | 6.67
Cn1c(N=Nc2ccccc2)nc2ccccc21 | 4.08
O=c1cc(CN2CCN(C/C=C/c3ccccc3)CC2)c2cc(O)ccc2o1 | -77.5
